Laboratory results taken from PubChem BioAssay AID1159580 (chemical genetic matrix, 2015).
Out of some 5,500 compounds screened, about 2,000 (36%) were called active. Another 18% or so got no clear call; they are omitted. Some of the results follow. Unmarked numbers belong to inactive results. No stated cut-off is given here; in the data, active means normalized growth mostly below about 0.91 (no sharp cut-off); inconclusive means no clear call, values can overlap the other calls; inactive means mostly above about 0.92.

Assay: chemical genetic growth profiling, strain panel (AID 1159580);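 further: tested at 20 µM; growth read once vehicle control cultures reached saturation at 30 °C; 1 = growth at the plate median or of vehicle wells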
Settings: growth OD

## CC(=O)c1cc(CC=C(C)C)c(O)c(CC=C(C)C)c1
S. cerevisiae deletion strains, locus YJL187C, strain SWE1 (second series), stronger effect = lower value
  normalized growth: 0.961
S. cerevisiae deletion strains, locus YJL187C, strain SWE1, stronger effect = lower value
  normalized growth: 1.01
S. cerevisiae deletion strains, locus YJR043C, strain POL32, stronger effect = lower value
  normalized growth: 0.998
S. cerevisiae deletion strains, locus YKL009W, strain mrt4, stronger effect = lower value
  normalized growth: 0.947
S. cerevisiae deletion strains, locus YKL068W, stronger effect = lower value
  normalized growth: 0.969
S. cerevisiae deletion strains, locus YKL085W, strain MDH1 (second series), stronger effect = lower value
  normalized growth: 0.967
S. cerevisiae deletion strains, locus YKL085W, strain MDH1, stronger effect = lower value
  normalized growth: 0.967
S. cerevisiae deletion strains, locus YKL160W, strain elf1, stronger effect = lower value
  normalized growth: 1
S. cerevisiae deletion strains, locus YKR001C, strain vps1, stronger effect = lower value
  normalized growth: 0.898 (active)
S. cerevisiae deletion strains, locus YKR026C, strain gcn3, stronger effect = lower value
  normalized growth: 1.01
S. cerevisiae deletion strains, locus YKR091W, strain srl3, stronger effect = lower value
  normalized growth: 1.01
S. cerevisiae deletion strains, locus YLL001W, strain dnm1, stronger effect = lower value
  normalized growth: 1
S. cerevisiae deletion strains, locus YLL026W, stronger effect = lower value
  normalized growth: 1.01
S. cerevisiae deletion strains, locus YLL041C, strain sdh2, stronger effect = lower value
  normalized growth: 1.01
S. cerevisiae deletion strains, locus YLR027C, strain aat2, stronger effect = lower value
  normalized growth: 1.01
S. cerevisiae deletion strains, locus YLR039C, strain RIC1, stronger effect = lower value
  normalized growth: 0.697
S. cerevisiae deletion strains, locus YLR058C, strain SHM2, stronger effect = lower value
  normalized growth: 0.982
S. cerevisiae deletion strains, locus YLR102C, strain apc9, stronger effect = lower value
  normalized growth: 0.964
S. cerevisiae deletion strains, locus YLR221C, strain rsa3, stronger effect = lower value
  normalized growth: 1
S. cerevisiae deletion strains, locus YLR258W, strain gsy2, stronger effect = lower value
  normalized growth: 1.01
S. cerevisiae deletion strains, locus YLR262C, strain YPT6 (second series), stronger effect = lower value
  normalized growth: 0.949
S. cerevisiae deletion strains, locus YLR262C, strain YPT6, stronger effect = lower value
  normalized growth: 0.747
S. cerevisiae deletion strains, locus YLR268W, strain sec22, stronger effect = lower value
  normalized growth: 0.924
S. cerevisiae deletion strains, locus YLR320W, strain mms22, stronger effect = lower value
  normalized growth: 1.01
S. cerevisiae deletion strains, locus YLR330W, strain CHS5, stronger effect = lower value
  normalized growth: 0.923
S. cerevisiae deletion strains, locus YLR342W, strain FKS1 (second series), stronger effect = lower value
  normalized growth: 1.03
S. cerevisiae deletion strains, locus YLR342W, strain FKS1, stronger effect = lower value
  normalized growth: 1.02
S. cerevisiae deletion strains, locus YLR357W, strain rsc2, stronger effect = lower value
  normalized growth: 1.04
S. cerevisiae deletion strains, locus YLR370C, strain arc18, stronger effect = lower value
  normalized growth: 1
S. cerevisiae deletion strains, locus YLR371W, strain rom2, stronger effect = lower value
  normalized growth: 0.968
S. cerevisiae deletion strains, locus YLR384C, strain iki3, stronger effect = lower value
  normalized growth: 1.01
S. cerevisiae deletion strains, locus YLR418C, strain cdc73, stronger effect = lower value
  normalized growth: 0.758 (active)
S. cerevisiae deletion strains, locus YML016C, strain PPZ1, stronger effect = lower value
  normalized growth: 0.992
S. cerevisiae deletion strains, locus YML032C, strain rad52, stronger effect = lower value
  normalized growth: 0.988
S. cerevisiae deletion strains, locus YML120C, strain ndi1, stronger effect = lower value
  normalized growth: 0.997
S. cerevisiae deletion strains, locus YML124C, strain tub3, stronger effect = lower value
  normalized growth: 0.965
S. cerevisiae deletion strains, locus YMR058W, strain fet3, stronger effect = lower value
  normalized growth: 1.01
S. cerevisiae deletion strains, locus YMR078C, strain ctf18, stronger effect = lower value
  normalized growth: 0.962
S. cerevisiae deletion strains, locus YMR125W, strain sto1, stronger effect = lower value
  normalized growth: 1.02
S. cerevisiae deletion strains, locus YMR129W, stronger effect = lower value
  normalized growth: 1.01
S. cerevisiae deletion strains, locus YMR205C, strain PFK2, stronger effect = lower value
  normalized growth: 1.01
S. cerevisiae deletion strains, locus YMR223W, strain ubp8, stronger effect = lower value
  normalized growth: 0.951
S. cerevisiae deletion strains, locus YMR231W, strain pep5, stronger effect = lower value
  normalized growth: 1.01
S. cerevisiae deletion strains, locus YMR307W, strain GAS1, stronger effect = lower value
  normalized growth: 0.833
S. cerevisiae deletion strains, locus YNL067W, strain RPL9B, stronger effect = lower value
  normalized growth: 0.925
S. cerevisiae deletion strains, locus YNL071W, strain lat1, stronger effect = lower value
  normalized growth: 1.01
S. cerevisiae deletion strains, locus YNL128W, strain TEP1, stronger effect = lower value
  normalized growth: 0.917
S. cerevisiae deletion strains, locus YNL153C, strain GIM3, stronger effect = lower value
  normalized growth: 0.985
S. cerevisiae deletion strains, locus YNL209W, strain ssb2, stronger effect = lower value
  normalized growth: 1.01
S. cerevisiae deletion strains, locus YNL233W, strain BNI4, stronger effect = lower value
  normalized growth: 0.953
S. cerevisiae deletion strains, locus YNL248C, strain rpa49, stronger effect = lower value
  normalized growth: 1.01
S. cerevisiae deletion strains, locus YNL250W, strain rad50, stronger effect = lower value
  normalized growth: 0.979
S. cerevisiae deletion strains, locus YNL271C, strain bni1, stronger effect = lower value
  normalized growth: 0.962
S. cerevisiae deletion strains, locus YNL298W, strain CLA4, stronger effect = lower value
  normalized growth: 0.979
S. cerevisiae deletion strains, locus YNL307C, strain MCK1, stronger effect = lower value
  normalized growth: 0.955
S. cerevisiae deletion strains, locus YNL322C, strain KRE1 (second series), stronger effect = lower value
  normalized growth: 1.01
S. cerevisiae deletion strains, locus YNR049C, strain mso1, stronger effect = lower value
  normalized growth: 1.01
S. cerevisiae deletion strains, locus YNR052C, strain pop2, stronger effect = lower value
  normalized growth: 0.989
S. cerevisiae deletion strains, locus YOL006C, strain TOP1, stronger effect = lower value
  normalized growth: 0.75
S. cerevisiae deletion strains, locus YOL012C, strain htz1
  normalized growth: 0.849
S. cerevisiae deletion strains, locus YOL147C, strain pex11, stronger effect = lower value
  normalized growth: 0.981
S. cerevisiae deletion strains, locus YOR001W, strain rrp6, stronger effect = lower value
  normalized growth: 1.02
S. cerevisiae deletion strains, locus YOR061W, strain CKA2, stronger effect = lower value
  normalized growth: 0.978
S. cerevisiae deletion strains, locus YOR069W, strain VPS5, stronger effect = lower value
  normalized growth: 0.986
S. cerevisiae deletion strains, locus YOR070C, strain gyp1, stronger effect = lower value
  normalized growth: 1.02
S. cerevisiae deletion strains, locus YOR080W, strain dia2, stronger effect = lower value
  normalized growth: 1.02
S. cerevisiae deletion strains, locus YOR083W, strain WHI5, stronger effect = lower value
  normalized growth: 1
S. cerevisiae deletion strains, locus YOR106W, strain vam3, stronger effect = lower value
  normalized growth: 0.995
S. cerevisiae deletion strains, locus YOR136W, strain idh2, stronger effect = lower value
  normalized growth: 0.973
S. cerevisiae deletion strains, locus YOR144C, strain elg1, stronger effect = lower value
  normalized growth: 0.981
S. cerevisiae deletion strains, locus YOR184W, strain ser1, stronger effect = lower value
  normalized growth: 0.838 (active)
S. cerevisiae deletion strains, locus YOR265W, strain rbl2, stronger effect = lower value
  normalized growth: 1.02
S. cerevisiae deletion strains, locus YOR270C, strain vph1, stronger effect = lower value
  normalized growth: 0.949
S. cerevisiae deletion strains, locus YOR290C, strain snf2, stronger effect = lower value
  normalized growth: 1.02
S. cerevisiae deletion strains, locus YOR316C, strain cot1, stronger effect = lower value
  normalized growth: 0.979
S. cerevisiae deletion strains, locus YPL051W, strain arl3, stronger effect = lower value
  normalized growth: 1.01
S. cerevisiae deletion strains, locus YPL078C, strain atp4, stronger effect = lower value
  normalized growth: 1.01
S. cerevisiae deletion strains, locus YPL106C, strain sse1, stronger effect = lower value
  normalized growth: 1.06
S. cerevisiae deletion strains, locus YPL240C, strain hsp82, stronger effect = lower value
  normalized growth: 1.02
S. cerevisiae deletion strains, locus YPL241C, strain CIN2, stronger effect = lower value
  normalized growth: 0.974
S. cerevisiae deletion strains, locus YPR119W, strain clb2, stronger effect = lower value
  normalized growth: 0.987
S. cerevisiae deletion strains, locus YPR141C, strain kar3, stronger effect = lower value
  normalized growth: 0.97
S. cerevisiae deletion strains, locus YPR163C, strain tif3, stronger effect = lower value
  normalized growth: 0.952
S. cerevisiae deletion strains, locus YPR167C, strain met16, stronger effect = lower value
  normalized growth: 0.974
S. cerevisiae deletion strains, strain wtn01, stronger effect = lower value
  normalized growth: 0.908
S. cerevisiae strains, strain wild type, stronger effect = lower value
  normalized growth: 0.957
